Measurements: PubChem BioAssay AID1159580 (chemical genetic matrix, 2015)
Several values for one entry are separate records, joined by “and”; a condition that tells them apart may be missing. Equal entries are not always repeated. Hit rate of the full screen: of about 5,500 compounds, about 2,000 (36%) were called active. Inconclusive results (about 18%) are left out. Cut-off read from the data, not from the text of the source: active = normalized growth mostly below about 0.91 (no sharp cut-off); inconclusive = no clear call, values can overlap the other calls; inactive = mostly above about 0.92. The list shows a part of the results.

Assay: chemical genetic growth profiling, strain panel (AID 1159580);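 note: tested at 20 µM; growth read once vehicle control cultures reached saturation at 30 °C; 1 = growth at the plate median or of vehicle wells; lower values mean less growth of the strain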
Conditions: growth OD

Measured: normalized growth

CCC(C(N)=O)c1ccccc1 (configuration not stated)
inactive: S. cerevisiae deletion strains, locus YAL013W, strain DEP1, hits give low values 1.02 | S. cerevisiae deletion strains, locus YBR021W, strain FUR4, hits give low values 1.04 | S. cerevisiae deletion strains, locus YBR229C, strain ROT2, hits give low values 0.999 | S. cerevisiae deletion strains, locus YCL029C, strain bik1, hits give low values 0.992 | S. cerevisiae deletion strains, locus YDL035C, strain GPR1, hits give low values 1.03 | S. cerevisiae deletion strains, locus YDL074C, strain BRE1, hits give low values 1.04 | S. cerevisiae deletion strains, locus YDL101C, strain DUN1, hits give low values 1.01 | S. cerevisiae deletion strains, locus YDL134C, strain PPH21, hits give low values 1 | S. cerevisiae deletion strains, locus YDL185W, strain tfp1, hits give low values 0.997 | S. cerevisiae deletion strains, locus YDL192W, strain arf1, hits give low values 1 | S. cerevisiae deletion strains, locus YDR101C, strain arx1, hits give low values 0.986 | S. cerevisiae deletion strains, locus YDR150W, strain NUM1, hits give low values 1 | S. cerevisiae deletion strains, locus YDR162C, strain NBP2, hits give low values 1.03 | S. cerevisiae deletion strains, locus YDR318W, strain mcm21, hits give low values 0.998 | S. cerevisiae deletion strains, locus YDR388W, hits give low values 0.999 | S. cerevisiae deletion strains, locus YDR502C, strain sam2, hits give low values 1.01 | S. cerevisiae deletion strains, locus YEL061C, strain CIN8, hits give low values 1.02 | S. cerevisiae deletion strains, locus YER110C, hits give low values 0.987 | S. cerevisiae deletion strains, locus YER155C, strain BEM2, hits give low values 0.998 | S. cerevisiae deletion strains, locus YER167W, strain BCK2, hits give low values 1.01 | S. cerevisiae deletion strains, locus YGL078C, strain dbp3, hits give low values 1 | S. cerevisiae deletion strains, locus YGL086W, strain mad1, hits give low values 0.997 | S. cerevisiae deletion strains, locus YGL248W, strain PDE1, hits give low values 1 | S. cerevisiae deletion strains, locus YGR078C, strain PAC10, hits give low values 1.03 | S. cerevisiae deletion strains, locus YGR135W, strain pre9, hits give low values 1 | S. cerevisiae deletion strains, locus YGR229C, strain SMI1, hits give low values 1.01 | S. cerevisiae deletion strains, locus YGR252W, strain gcn5, hits give low values 1.11 | S. cerevisiae deletion strains, locus YHR030C, strain SLT2, hits give low values 1.01 and 0.954 | S. cerevisiae deletion strains, locus YHR079C, strain IRE1 (second series), hits give low values 0.99 | S. cerevisiae deletion strains, locus YHR079C, strain IRE1, hits give low values 0.992 | S. cerevisiae deletion strains, locus YHR094C, strain hxt1, hits give low values 0.982 | S. cerevisiae deletion strains, locus YHR129C, strain ARP1, hits give low values 1 | S. cerevisiae deletion strains, locus YHR200W, strain rpn10, hits give low values 1.01 | S. cerevisiae deletion strains, locus YIL066C, strain RNR3, hits give low values 1.01 | S. cerevisiae deletion strains, locus YIL073C, strain SPO22, hits give low values 0.946 | S. cerevisiae deletion strains, locus YIL125W, strain kgd1, hits give low values 1.01 | S. cerevisiae deletion strains, locus YIR030C, strain dcg1, hits give low values 0.998 | S. cerevisiae deletion strains, locus YJL095W, strain BCK1, hits give low values 1.03 and 0.98 | S. cerevisiae deletion strains, locus YJL134W, strain LCB3, hits give low values 1.01 | S. cerevisiae deletion strains, locus YJL168C, strain set2, hits give low values 0.981 | S. cerevisiae deletion strains, locus YJL187C, strain SWE1 (second series), hits give low values 1.01 | S. cerevisiae deletion strains, locus YJR043C, strain POL32, hits give low values 1.04 | S. cerevisiae deletion strains, locus YJR066W, strain TOR1, hits give low values 0.899 | S. cerevisiae deletion strains, locus YJR075W, strain HOC1, hits give low values 1.01 | S. cerevisiae deletion strains, locus YKL009W, strain mrt4, hits give low values 1.02 | S. cerevisiae deletion strains, locus YKL068W, hits give low values 0.998 | S. cerevisiae deletion strains, locus YKL085W, strain MDH1 (second series), hits give low values 1 | S. cerevisiae deletion strains, locus YKL085W, strain MDH1, hits give low values 1 | S. cerevisiae deletion strains, locus YKL190W, strain CNB1, hits give low values 1.02 | S. cerevisiae deletion strains, locus YKR001C, strain vps1, hits give low values 0.989 | S. cerevisiae deletion strains, locus YLR039C, strain RIC1, hits give low values 1.04 | S. cerevisiae deletion strains, locus YLR058C, strain SHM2, hits give low values 1.01 | S. cerevisiae deletion strains, locus YLR102C, strain apc9, hits give low values 0.983 | S. cerevisiae deletion strains, locus YLR113W, strain HOG1, hits give low values 1.01 | S. cerevisiae deletion strains, locus YLR262C, strain YPT6, hits give low values 1.04 | S. cerevisiae deletion strains, locus YLR268W, strain sec22, hits give low values 1.01 | S. cerevisiae deletion strains, locus YLR330W, strain CHS5, hits give low values 1.01 | S. cerevisiae deletion strains, locus YLR342W, strain FKS1 (second series), hits give low values 1.02 | S. cerevisiae deletion strains, locus YLR371W, strain rom2, hits give low values 0.984 | S. cerevisiae deletion strains, locus YLR418C, strain cdc73, hits give low values 1.06 | S. cerevisiae deletion strains, locus YML016C, strain PPZ1, hits give low values 1.01 | S. cerevisiae deletion strains, locus YML032C, strain rad52, hits give low values 1.01 | S. cerevisiae deletion strains, locus YML124C, strain tub3, hits give low values 0.994 | S. cerevisiae deletion strains, locus YMR078C, strain ctf18, hits give low values 0.996 | S. cerevisiae deletion strains, locus YMR223W, strain ubp8, hits give low values 0.986 | S. cerevisiae deletion strains, locus YMR263W, strain SAP30, hits give low values 1.02 | S. cerevisiae deletion strains, locus YMR307W, strain GAS1, hits give low values 1.1 | S. cerevisiae deletion strains, locus YNL067W, strain RPL9B, hits give low values 1.04 | S. cerevisiae deletion strains, locus YNL128W, strain TEP1, hits give low values 1.02 | S. cerevisiae deletion strains, locus YNL153C, strain GIM3, hits give low values 1.01 | S. cerevisiae deletion strains, locus YNL183C, strain NPR1, hits give low values 0.903 | S. cerevisiae deletion strains, locus YNL233W, strain BNI4, hits give low values 1.01 | S. cerevisiae deletion strains, locus YNL250W, strain rad50, hits give low values 1 | S. cerevisiae deletion strains, locus YNL271C, strain bni1, hits give low values 1 | S. cerevisiae deletion strains, locus YNL298W, strain CLA4, hits give low values 1.01 | S. cerevisiae deletion strains, locus YNL307C, strain MCK1, hits give low values 1.01 | S. cerevisiae deletion strains, locus YNL322C, strain KRE1, hits give low values 1.01 | S. cerevisiae deletion strains, locus YNR052C, strain pop2, hits give low values 0.984 | S. cerevisiae deletion strains, locus YOL006C, strain TOP1, hits give low values 1.06 | S. cerevisiae deletion strains, locus YOL012C, strain htz1 1.05 | S. cerevisiae deletion strains, locus YOL147C, strain pex11, hits give low values 0.988 | S. cerevisiae deletion strains, locus YOR061W, strain CKA2, hits give low values 1.01 | S. cerevisiae deletion strains, locus YOR069W, strain VPS5, hits give low values 1.01 | S. cerevisiae deletion strains, locus YOR136W, strain idh2, hits give low values 1 | S. cerevisiae deletion strains, locus YOR144C, strain elg1, hits give low values 0.997 | S. cerevisiae deletion strains, locus YOR184W, strain ser1, hits give low values 1 | S. cerevisiae deletion strains, locus YOR231W, strain MKK1, hits give low values 0.95 | S. cerevisiae deletion strains, locus YOR316C, strain cot1, hits give low values 0.988 | S. cerevisiae deletion strains, locus YPL055C, strain LGE1, hits give low values 1.05 | S. cerevisiae deletion strains, locus YPL241C, strain CIN2, hits give low values 1.01 | S. cerevisiae deletion strains, locus YPL256C, strain CLN2, hits give low values 0.962 | S. cerevisiae deletion strains, locus YPR119W, strain clb2, hits give low values 0.986 | S. cerevisiae deletion strains, locus YPR141C, strain kar3, hits give low values 1.01 | S. cerevisiae deletion strains, locus YPR163C, strain tif3, hits give low values 0.999 | S. cerevisiae deletion strains, locus YPR167C, strain met16, hits give low values 0.999 | S. cerevisiae deletion strains, strain wtn01, hits give low values 1 | S. cerevisiae strains, strain wild type, hits give low values 1.01
